Assay results from PubChem BioAssay AID1852 (Sanford-Burnham Center for Chemical Genomics, 2009).
In all, about 2,500 compounds went through this assay and about 1,100 (44%) were called active. So high a share suggests a set chosen from earlier hits. The list shows a part of the results. A number with no mark means an inactive call.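 Rule for the calls: active = inhibition above 50% at 4 µM in the single-point screen; inactive = inhibition of 50% or less.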

Assay: TNF-a-driven NF-kB reporter inhibitors, primary screen, selectivity assay for NOD1/NOD2 signaling inhibitor project, cell-based, HEK293T NF-kB-Luc, luminescence (AID 1852)
Details: TNF-a induced, 14 h, at 4 µM, stronger effect = higher value

| SMILES | inhibition |
| --- | --- |
| O=C(CN1C(=O)c2ccccc2S1(=O)=O)c1ccc2c(c1)OCCO2 | 95% (active) |
| O=[N+]([O-])c1ccc(O)c(/C=N/Nc2nc3ccccc3[nH]2)c1 | 67.8% (active) |
| COc1ccc(NC(=O)/C(Cl)=C(/Cl)S(=O)Cc2ccc(C)cc2)cn1 (centres undefined) | 105% (active) |
| COc1ccc2c(c1)oc(=O)c1ccccc12 | -18.4% |
| O=C(Nc1ccc(Oc2cccnc2)nc1)c1ccc(C(F)(F)F)cc1 | 42.6% |
| N#C/C(=C(/O)COC(=O)CSc1ccc2ccccc2c1)c1nc2ccccc2[nH]1 | 90.4% (active) |
| Cc1ccc(Nc2cc(C)nn2-c2nc(C)cc(=O)[nH]2)cc1 | 107% (active) |
| O=C(Nc1ccc(F)cc1)c1nc(S(=O)(=O)Cc2ccccc2)ncc1Cl | 60.6% (active) |
| COc1cc(/C=C/c2ccc3cccc(O)c3n2)cc(OC)c1OC | 105% (active) |
| CC(=O)/C=C/n1c(=S)oc2ccccc21 | 94.2% (active) |
| COc1ccc2cc3c(N)nn(C(=O)c4cccc(F)c4)c3nc2c1 | 79.2% (active) |
| CC(C)(C)C(=O)Nc1ccc(NC(=O)c2ccco2)nc1 | 98.2% (active) |
| CCN1/C(=C/c2cc[n+](C)cc2)C=Cc2cc(C)ccc21 | 66% (active) |
| CSc1ccccc1OCc1cc(C(=O)N2CCC(c3ccncc3)CC2)no1 | 29.9% |
| N#CC(c1ccccc1)c1ccc2c(C(F)(F)F)cc(C(F)(F)F)nc2n1 (centres undefined) | 20.4% |
| COc1cccc(/C=C/c2ccc3ccccc3n2)c1OC(C)=O | -25.7% |
| O=C(N/N=C/c1ccccn1)c1cc(-c2ccc(Br)cc2)nc2ccccc12 | 105% (active) |
| O=C(OCC(=O)N1CCOCC1)c1ccccc1Br | 0.9% |
| O=C(CCCc1nc(-c2ccc(Cl)cc2)no1)NC1CCCC1 | 55.5% (active) |
| COc1cc(Nc2nc3ccccc3nc2NS(=O)(=O)c2ccc([N+](=O)[O-])cc2)cc(OC)c1OC | 84.6% (active) |

| SMILES | inhibition |
| --- | --- |
| CCN1C(=O)/C(=C/c2nc3ccccc3c(=O)n2-c2ccccc2)c2ccccc21 | 40.6% |
| Cn1ncc([N+](=O)[O-])c1C(=O)Nc1cccc(Cl)c1 | 92.6% (active) |
| Cc1csc(NC(=S)Nc2cccc(Cl)c2)n1 | 100% (active) |
| Cc1ccc(C(=O)Nc2ncc([N+](=O)[O-])s2)cc1 | 3.8% |
| COc1ccc(C)cc1S(=O)(=O)N(CC(=O)Nc1cccc([N+](=O)[O-])c1)c1ccc(C)cc1 | 16.5% |
| CC(C)Cn1c(N2CCN(C(=O)/C=C/c3ccccc3)CC2)nc2ccccc21 | 0.5% |
| CN(/N=C/c1cc(Cl)cc(Cl)c1O)C(=S)NC(C)(C)C | 82.6% (active) |
| Cc1ccc(NC2=C(Cl)C(=O)c3ccccc3C2=O)cc1 | -26.5% |
| Cc1ccc(NC(=S)N/N=C/c2ccc([N+](=O)[O-])s2)cc1 | 100% (active) |
| O=C1c2cccc(OCC(=O)N3CCCc4ccccc43)c2CCN1Cc1ccc(Br)cc1 | -77.8% |
| Fc1ccc(C2CCCN2Cc2nc(Cc3ccccc3F)no2)cc1 (centres undefined) | -0.4% |
| Cc1ccc(S(=O)(=O)Nc2ccccc2C(=O)Nc2nc(-c3ccc(F)cc3)cs2)cc1 | 79.9% (active) |
| O=C(Nc1ccccc1C(=O)O)c1cc(S(=O)(=O)Nc2ccccc2)ccc1Cl | 58.9% (active) |
| COc1ccc(C)cc1NC(=O)CN(C)S(=O)(=O)c1ccc2c(c1)c(=O)n(C)c(=O)n2C | 19.7% |
| O=C(Nc1ccc(F)c([N+](=O)[O-])c1)c1cccs1 | 4.2% |
| Cc1[nH]nc2ncc(C(=O)c3ccccc3O)cc12 | 67.9% (active) |
| Cc1ccc(S(=O)(=O)Nc2ccccc2-c2ccccc2NS(=O)(=O)c2ccc(C)cc2)cc1 | -1.3% |
| O=[N+]([O-])c1ccc(O)c(Nc2ncnc3ccc(Br)cc23)c1 | 14.6% |
| CCn1c(Oc2ccccc2F)nc2c1c(=O)n(C)c(=O)n2C | 69.1% (active) |
| Fc1ccc(CSc2nnc(-c3ccncc3)o2)cc1 | 70.1% (active) |

| SMILES | inhibition |
| --- | --- |
| COc1ccc(OC)c(Nc2c3ccccc3nc3ccccc23)c1 | 20.8% |
| Cn1cccc1Cc1nnc(SCC(=O)Nc2cccc(Cl)c2)n1-c1ccc(F)cc1 | 11.5% |
| C=CCNc1ncnc2ccc(Br)cc12 | 25.1% |
| CCC(C)Cn1c(C)nc2ccccc21 (centres undefined) | 28% |
| CC(C(=O)N1CCN(c2ccccc2F)CC1)c1ccc([N+](=O)[O-])cc1 (centres undefined) | -32.5% |
| Cc1oc(-c2cccc3ccccc23)nc1CN1CCN(c2ncnc3ccccc23)CC1 | 43% |
| COc1cccc(C(C)NC(=O)Nc2ccccc2Cl)c1 (centres undefined) | 37.3% |
| COc1ccc(C(=O)Nc2ccccc2C(=O)N/N=C/c2ccccn2)cc1OC | 102% (active) |
| CCOC(=O)C1=C(c2ccc(OC)cc2)C(=O)c2ccccc2C1=O | 108% (active) |
| CCN(CC)S(=O)(=O)c1ccc(NC(=O)Nc2cccc(C(F)(F)F)c2)cc1 | 10.5% |
| Cc1cccc(N(Cc2cc(=O)[nH]c3ccccc23)C(=O)CCl)c1 | 78.4% (active) |
| COc1cc(Cl)c(C)cc1NC(=O)CN(C)Cc1cccc(OC)c1OC | 57.5% (active) |
| Cc1cc(Br)ccc1NC(=O)CNC(=O)Cn1ncc(Cl)c(Cl)c1=O | 94.4% (active) |
| C/C(=N\Nc1ncnc2sc(C)c(C)c12)c1ccccn1 | 103% (active) |
| COC(=O)Cc1[nH]n(-c2nc3ccccc3s2)c(=O)c1C(C)=Nc1ccc(C)cc1 | 55.7% (active) |
| O=C(Nc1cc(C(F)(F)F)cc(C(F)(F)F)c1)Nc1cnn(-c2ccc([N+](=O)[O-])cc2)c1C(F)(F)F | 48.5% |
| Cc1noc2ncnc(N3CCN(c4cccc(Cl)c4)CC3)c12 | 19% |
| Cc1ccccc1NC1=C/C(=N\S(=O)(=O)c2ccc(C(=O)O)cc2)c2ccccc2C1=O | 104% (active) |
| COC(=O)c1ccccc1NC(=O)C1CCCN(S(=O)(=O)c2ccc(F)cc2)C1 (centres undefined) | 21.7% |
